Screens as filed in PubChem.
BRCT inh red: qHTS Assay for Inhibitors of BRCT-Phosphoprotein Interaction (Red Fluorophore); Breast cancer type 1 susceptibility protein (Homo sapiens), P38398; BRCT-phosphopeptide binding, red fluorescence polarization; Potency, µM (top dose mostly 76.9 µM), without a hit: at the highest dose activity change, negative = inhibition, hits mostly inhibitors; 0.03% of 75,000 active; also: % is scaled to controls: 0 for no effect and ±100 for the full control effect
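Rhodamine-labelled pBACH1 10-mer (100 nM) bound to BRCT domain (100 nM) at pH 7.3; compounds incubated 12 min room temperature, polarization read. Free peptide defines full inhibition; unlabelled decapeptide titrated as control.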
BRCT inh green: qHTS Assay for Inhibitors of BRCT-Phosphoprotein Interaction (Green Fluorophore); BRCA1 BRCT-phosphopeptide binding, green fluorescence polarization; Breast cancer type 1 susceptibility protein (Homo sapiens), P38398; 0.05% of 75,000 active; Potency, µM (highest dose often 76.9 µM), for inactives: at the highest dose activity change, negative = inhibition, most hits filed as inhibitors;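 also: potency is read from the fitted curve at half-maximal effect; plate controls were peptide without protein for full effect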
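Compounds were incubated for 12 min at room temperature with a complex of 100 nM fluorescein-tagged pBACH1 decapeptide and 250 nM His-tagged BRCT protein. Buffer was phosphate pH 7.3 with EDTA, DTT and Tween 20. Disruption of binding lowers the polarization signal.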
TsaE inh: qHTS Assay for Inhibitors of YjeE. tRNA threonylcarbamoyladenosine biosynthesis protein TsaE (Escherichia coli (strain …. purified YjeE enzyme, qHTS inhibition assay. Potency, µM. 0.05% of 71,000 active. AID 605, 2007
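Fluorescence polarization of a BODIPY Texas Red–ADP probe (2 uM) bound to purified YjeE (10 uM) was read after 15 min room-temperature incubation with compounds. Loss of polarization marks inhibitors; ADP serves as titrated control.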
DNA Pol III inh: qHTS Assay for Inhibitors of DNA Polymerase III Holoenzyme System. reconstituted DNA polymerase III holoenzyme replication, biochemical. Potency, µM (doses to about 57.1 µM), inactives show at the top dose activity change, negative = inhibition. 0.25% of 71,000 active; also: potency is read from the fitted curve at half-maximal effect; % is scaled to controls: 0 for no effect and ±100 for the full control effect
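Reconstituted *E. coli* holoenzyme (0.35 nM Pol III, 1 nM beta, 154 nM SSB, 2 nM primase) was preincubated with compound for 15 min at RT. Synthesis on 1.4 nM ssM13Gori ran 35 min, then was stopped with PicoGreen/EDTA and read as dsDNA fluorescence.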
ERK AVP inh: qHTS Assay for Inhibitors of the ERK Signaling Pathway using a Homogeneous Screening Assay | AID 995, 2007 | HEK293-V1b, vasopressin-stimulated pERK AlphaScreen | Potency, µM (highest dose often 57.5 µM), without a hit: at the highest dose activity, negative = inhibition, usual class: inhibitors | 0.99% of 72,000 active; also: potency is read from the fitted curve at half-maximal effect; % is scaled to controls: 0 for no effect and ±100 for the full control effect; nearly all actives have a fitted effect of over 55% in size
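V1b-HEK293 cells; cpd 30 min 37C; 25 nM vasopressin 5 min; lyse 10 min; AlphaScreen beads 5 hr RT. Normalized to DMSO basal and 25 nM vasopressin; AC50 by Hill fit.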
* marks the source's active call; other numbers are inactive results; i = inactive; ? = inconclusive; . = no result shown; [ ] = dose if it differs, or a comment. A selection: hits, their analogues and other compounds. The true share with any hit is near 1.2%. Calls follow the shape of the dose curve; as a rule, active = well fitted curve in the direction sought with a large enough effect; inconclusive = small, poorly fitted or top-dose-only effect, or another doubt; inactive = no such curve, though single readings can be large; an effect the other way counts as inactive or inconclusive.

SMILES	BRCT inh red	BRCT inh green	TsaE inh	DNA Pol III inh	ERK AVP inh
CCOc1ccc2c(ccc(/C=C\c3cc(C)c4cccnc4c3O)[n+]2C)c1	-1%[15.4 µM]	1%[15.4 µM]	i	3.2µM*	-5%[11.5 µM]
CC1=C/C(=C(/c2ccc(O)c(C)c2)c2ccccc2C(=O)O)C=CC1=O	-3%[15.4 µM]	2%[15.4 µM]	i	-13%[11.4 µM]	23%[11.5 µM]
COc1ccc(NC(=O)N2CCCC3(CCN(C(=O)c4c(C)noc4C)CC3)C2)cc1	0%	-4%	i	-4%	1%
CCOC(=O)N1CCN(C(=O)Cn2ncc3ccccc32)CC1	-3%	-2%	i	25µM*	4%
CCOc1ccccc1C(=O)Nc1cc(Cl)ccc1O	1%	-3%	i	1%	10µM*
O=C(O)[C@H](Cc1c[nH]c2ccccc12)N1C(=O)c2ccccc2C1=O	0%[15.4 µM]	-2%[15.4 µM]	i	-8%[11.4 µM]	3%[11.5 µM]
CC(=O)N1CCCc2cc(S(=O)(=O)CCC(=O)N3CCN(c4cccc(C)c4)C(C)C3)ccc21 (configuration not stated)	1%	1%	i	16µM*	?
N#CCSc1nc(Nc2ccc3c(c2)OCO3)c2ccccc2n1	-1%	2%	i	-3%	32µM*
Cc1ccc2c(c1)C(=O)[C@@]1(O)CCN(c3ccccc3)C1=N2	-2%	0%	i	2%	-5%
COc1ccc(C2=Nn3c(nnc3-c3ccc(OC)cc3)SC2)cc1	-1%	0%	i	-1%	10µM*
COc1ccc(Cl)cc1NC(=O)C1CSC(c2ccncc2)=N1 (configuration not stated)	0%	2%	i	-7%	16µM*
COc1ccc(N2CCN(Cc3cc(=O)oc4ccc(Cl)cc34)CC2)cc1	-1%	0%	i	-7%	0%
COc1ccccc1CNc1ncnc2ccc(-c3cccc(NS(C)(=O)=O)c3)cc12	4%	-1%	i	-2%	16µM*
COc1ccccc1-c1ccc2ncnc(NCc3cnc(C)cn3)c2c1	-2%	2%	i	-5%	20µM*
CCCC(=O)Nc1nc2ccc(NC(=O)c3ccc(Br)o3)cc2s1	-1%	3%	i	3%	20µM*
C/C(=N/O)c1ccc2cc(Br)c3ccccc3c2c1	-4%[15.4 µM]	1%[15.4 µM]	i	-8%[11.4 µM]	-10%[11.5 µM]
COc1cc2ncnc(Nc3cccc(Cl)c3)c2cc1OC	-3%	4%	i	-6%	20µM*
COc1ccc2c(c1)c(=O)oc1cc(OCC(=O)N3CCCC(C)C3)ccc12 (configuration not stated)	-1%	2%	i	-8%	32µM*
COc1ccc(NC(=O)/C=C\c2ccc(Cl)cc2)cc1	-1%	-1%	i	-6%	?
CCSC1=C(C#N)C(c2ccc(OC)c(OC)c2)CC(=O)N1 (configuration not stated)	1%	1%	i	4%	-27%
Cn1c(=O)c(-c2ccc(Cl)cc2)nc2cncnc21	1%	0%	i	-9%	-6%
CCc1cccc(NC(=O)CCc2nc(-c3cccs3)no2)c1	-1%	-1%	i	0%	25µM*
C#C[C@@]1(O)CC[C@@H]2[C@@H]3CCC4=CC(=O)CC[C@@H]4[C@H]3CC[C@]21C	1%[34.4 µM]	-1%[34.4 µM]	i	0%[25.6 µM]	-10%[25.7 µM]
Fc1ccc(Nc2ccnc(-c3ccc4c(c3)OCO4)n2)cc1	0%	-1%	i	-6%	?
CN(C)c1ccc(-c2cncnc2-n2ccnc2)cc1	1%	0%	i	-6%	16µM*
CCOC(=O)c1ccc(NC(=O)c2ccc(C)c(S(=O)(=O)N3CCOCC3)c2)cc1	-2%	-1%	i	4%[11.4 µM]	3.2µM*
COc1ccccc1N1CCN(C(=O)CCc2ccc(S(=O)(=O)NC(C)C)cc2)CC1	-2%	0%	i	-6%	-27%
CC(=O)OCC1OC(C#CCC2CCCCC2)C=CC1OC(C)=O (configuration not stated)	0%[15.4 µM]	-2%[15.4 µM]	.	.	-4%[11.5 µM]
